Experiment [1] in a line: qHTS of pediatric cancer cell lines to identify multiple opportunities for drug repurposing: Primary screen for U-2 OS cells (AID 1347096). Also: nearly all actives have a fitted effect of over 50% in size. Also: potency is read from the fitted curve at half-maximal effect. In short, it runs like this:
(§1)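 Viability after 48 h compound treatment at 37C, 500-1,000 cells/well, read as ATP luminescence with CellTiter-Glo. Primary screens used 11-point (MIPE, 0.78 nM-46 µM) or 8-point (NPC, 0.59 nM-46 µM) final concentrations; follow-up screens used 11-point dilutions.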
On the technique in general: qHTS replaces the single test concentration by a dilution series.

A short description of experiment [2]: qHTS of pediatric cancer cell lines to identify multiple opportunities for drug repurposing: Primary screen for SK-N-SH cells (AID 1347098).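 Also: DMSO served as neutral control and bortezomib at 2.3 µM as positive control; nearly all actives have a fitted effect of over 65% in size.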 An outline of the steps: (§2)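 Cells (500-1,000/well) rested 5 h, then received compounds for 48 h; metabolically active cells were measured by CellTiter-Glo luminescence. Final concentrations spanned up to 46 µM (MIPE, 11-point) or 0.59 nM-46 µM (NPC, 8-point) in primary screens, 11-point in follow-ups.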

The nature of experiment [3]: qHTS of pediatric cancer cell lines to identify multiple opportunities for drug repurposing: Primary screen for NB1643 cells (AID 1347099). Also: nearly all actives have a fitted effect of over 50% in size. Also: potency is read from the fitted curve at half-maximal effect. An outline of the steps: (§3)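 Phenotypic viability qHTS, 48 h compound exposure, CellTiter-Glo luminescence read-out; multi-concentration dosing so that potency and efficacy derive directly from the primary screen's curves.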
Experiment [4] in a line: qHTS of pediatric cancer cell lines to identify multiple opportunities for drug repurposing: Primary screen for LAN-5 cells (AID 1347100). In short, it runs like this: as §1
A short description of experiment [5]: qHTS of pediatric cancer cell lines to identify multiple opportunities for drug repurposing: Primary screen for BT-12 cells (AID 1347101). Also: nearly all actives have a fitted effect of over 25% in size. In short, it runs like this:
as §2

The nature of experiment [6]: qHTS of pediatric cancer cell lines to identify multiple opportunities for drug repurposing: Primary screen for Rh18 cells (AID 1347102). Also: nearly all actives have a fitted effect of over 65% in size. An outline of the steps: as §1
Experiment [7] is described as follows: qHTS of pediatric cancer cell lines to identify multiple opportunities for drug repurposing: Primary screen for OHS-50 cells (AID 1347103). Also: nearly all actives have a fitted effect of over 40% in size. Also: potency is read from the fitted curve at half-maximal effect. An outline of the steps:
as §2

Experiment [8] is described as follows: qHTS of pediatric cancer cell lines to identify multiple opportunities for drug repurposing: Primary screen for RD cells (AID 1347104). Also: nearly all actives have a fitted effect of over 55% in size. In short, it runs like this: as §3
Experiment [9] can be described thus: qHTS of pediatric cancer cell lines to identify multiple opportunities for drug repurposing: Primary screen for MG 63 (6-TG R) cells (AID 1347105). Also: nearly all actives have a fitted effect of over 50% in size. In short, it runs like this:
as §3

Experiment [10] is described as follows: qHTS of pediatric cancer cell lines to identify multiple opportunities for drug repurposing: Primary screen for Saos-2 cells (AID 1347097). Also: nearly all actives have a fitted effect of over 40% in size. Also: potency is read from the fitted curve at half-maximal effect. In short, it runs like this: as §3

Records with an inconclusive call do not appear. Unmarked numbers belong to inactive results. Calls of active or inactive are those of the source. Calls follow the shape of the dose curve; as a rule, active = well fitted curve in the direction sought with a large enough effect; inconclusive = small, poorly fitted or top-dose-only effect, or another doubt; inactive = no such curve, though single readings can be large; an effect the other way counts as inactive or inconclusive.

We go through 24 compounds from PubChem BioAssay (NCATS).

As to `NN=C(N)N`, the Potency entry in experiment [1], in experiment [2], in experiment [3], in experiment [4], in experiment [5] and in experiment [6] was “inactive” in each case. For the same compound, the Potency entry in experiment [7], in experiment [8] and in experiment [9] was “inactive” each time.
`Oc1ccccc1-c1ccccc1`: the Potency entry in experiment [1], in experiment [2], in [3], in [4], in experiment [5] and in [7] was “inactive” throughout. Besides, the Potency result in experiment [8] was “inactive”.
`CC(C)(N)Cc1ccc(Cl)cc1`: the Potency result in [1], in experiment [2], in [3], in experiment [4], in [5] and in experiment [6] was “inactive” in each case. The Potency result in experiment [8] and in experiment [9] was “inactive” throughout.
Regarding `CCCC1CCCCN1` (configuration not stated), the Potency result in [1], in experiment [2], in experiment [3], in experiment [4], in experiment [5] and in experiment [6] was “inactive” each time. For the same compound, the Potency entry in experiment [7], in experiment [8] and in experiment [9] was “inactive” throughout.
In the case of `Nc1ccncc1`, the Potency result in experiment [1], in experiment [2], in [3], in experiment [4], in [5] and in experiment [6] was “inactive” in each case. Further, the Potency entry in experiment [7] and in experiment [8] was “inactive” in each case.
In the case of `O=C(O)c1ccc2[nH]cc(CCCCN3CC=C(c4ccccc4)CC3)c2c1`, the Potency result in [1], in experiment [2], in experiment [3], in experiment [4], in experiment [5] and in [6] was “inactive” each time. Also, the Potency result in experiment [8] was “inactive”.
Regarding `N[C@@H]1C[C@H]1c1ccccc1`, the Potency result in experiment [1], in [2], in experiment [3], in experiment [4], in [5] and in experiment [6] was “inactive” throughout. For the same compound, the Potency result in experiment [7], in experiment [8] and in experiment [9] was “inactive” each time.
Regarding `CC1OC(C)OC(C)O1` (configuration not stated), the Potency result in experiment [1], in experiment [2], in experiment [3], in experiment [4], in experiment [5] and in [6] was “inactive” each time. Besides, the Potency result in experiment [8] and in experiment [9] was “inactive” each time.
As to `O=C(O)C(=O)c1cn(Cc2ccccc2)c2ccc(-c3ccc(OC(F)(F)F)cc3)cc12`, the Potency result in experiment [1], in experiment [2], in experiment [4], in experiment [5] and in experiment [6] was “inactive” each time. Moreover, the Potency in [3] was 23.5 µM (active).
Consider `NCCc1cc(O)c(O)cc1O`, for which the Potency result in [1], in experiment [2], in [3], in [4], in experiment [5] and in experiment [6] was “inactive” throughout. The Potency entry in experiment [8] was “inactive”.
For the compound `NP(N)(=O)NC(=O)c1ccc(F)cc1`, the Potency result in experiment [1], in [2], in [3], in experiment [4], in experiment [5] and in [6] was “inactive” in each case. Further, the Potency result in experiment [7], in experiment [8] and in experiment [9] was “inactive” each time.
For the compound `CN1CCN(C(=O)O[C@H]2c3nccnc3C(=O)N2c2ccc(Cl)cn2)CC1`, the Potency entry in experiment [1], in [2], in experiment [3], in experiment [4], in experiment [5] and in experiment [6] was “inactive” throughout. Also, the Potency result in [7], in experiment [8] and in experiment [9] was “inactive” throughout.
In the case of `CC[N+]1(C)CCCC(OC(=O)C(O)(c2ccccc2)c2ccccc2)C1` (configuration not stated), the Potency result in experiment [1], in [2], in experiment [3], in [4], in experiment [5] and in experiment [6] was “inactive” in each case. For the same compound, the Potency entry in experiment [7] and in experiment [8] was “inactive” throughout.
Turning to `CCCN1CCC[C@@H]2Cc3[nH]ncc3C[C@H]21`, the Potency result in [1], in experiment [2], in experiment [3], in experiment [4], in experiment [5] and in experiment [6] was “inactive” in each case. In addition, the Potency result in experiment [7] and in [8] was “inactive” throughout.
In the case of `FC(F)(F)c1cccc(C2=CCN(CCc3ccc4ccccc4c3)CC2)c1`, the Potency result in experiment [1], in [2], in experiment [3], in [4], in experiment [5] and in experiment [6] was “inactive” in each case. In addition, the Potency result in experiment [8] is “inactive”.
For `C=CCN1CC[C@]23c4c5ccc(O)c4O[C@H]2C(=O)CC[C@@]3(O)[C@H]1C5`, the Potency entry in [1], in [2], in [3], in experiment [4], in experiment [5] and in experiment [7] was “inactive” each time. In [8], the Potency result was “inactive”.
Regarding `OCCOc1ccccc1`, the Potency entry in experiment [1], in [2], in experiment [3], in experiment [4], in [5] and in [7] was “inactive” throughout. Also, the Potency result in [8] is “inactive”.
Consider `Cc1ncc(CNC(=O)N(CCCl)N=O)c(N)n1`, for which the Potency result in experiment [1], in experiment [2], in experiment [3], in experiment [4], in experiment [5] and in [6] was “inactive” each time. The Potency entry in [7], in experiment [8] and in experiment [9] was “inactive” in each case.
Take `COC1(CS(=O)c2ccccc2)CCN(CCc2c[nH]c3ccc(F)cc23)CC1` (configuration not stated): the Potency result in experiment [1], in experiment [10], in experiment [3], in experiment [4], in experiment [5] and in [8] was “inactive” each time.
As to `CC(CCc1ccccc1)NC(C)C(O)c1ccc(O)cc1` (configuration not stated), the Potency entry in experiment [1], in experiment [2], in experiment [3], in experiment [4], in experiment [5] and in experiment [6] was “inactive” throughout. Besides, the Potency result in experiment [8] was “inactive”.
With `CO[C@]12CC[C@@]3(C[C@@H]1[C@](C)(O)C(C)(C)C)[C@@H]1Cc4ccc(O)c5c4[C@@]3(CCN1CC1CC1)[C@H]2O5`, the Potency in [1] is 38.2 µM (active); in [10], 30.3 µM (active); in experiment [7] it was 25 µM (active).
For `O=[N+]([O-])c1cc([As](=O)(O)O)ccc1O`, the Potency result in experiment [1], in experiment [2], in experiment [3], in experiment [4], in experiment [5] and in experiment [6] was “inactive” in each case. For the same compound, the Potency entry in experiment [7] and in [8] was “inactive” each time.
As to `CCCC(C)(COC(N)=O)COC(=O)NC(C)C` (configuration not stated), the Potency entry in experiment [1], in experiment [2], in [3], in experiment [4], in experiment [5] and in [7] was “inactive” each time. Also, the Potency entry in experiment [8] and in [9] was “inactive” each time.
For the compound `CNCC(O)c1ccc(O)cc1` (configuration not stated), the Potency result in experiment [1], in experiment [2], in experiment [3], in experiment [4], in experiment [5] and in experiment [6] was “inactive” throughout. Further, the Potency entry in experiment [7] and in [8] was “inactive” throughout.
